This passage reports outcome and AC50 results from PubChem BioAssay (EPA / NIEHS).

Read-out in experiment [1]: Macrophage colony-stimulating factor (MCSF), CSF1 (gene 1435)
The experiment is described as follows: BSK_LPS_MCSF: BioMAP Diversity Plus: LPS Assay for Macrophage colony-stimulating factor (MCSF) Biomarker Activity (AID 2283083). As to conditions: primary human HUVEC with PBMC; actives raise or lower the signal. In a few lines: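 HUVEC–PBMC co-culture, M-CSF measured by ELISA 24 h after chemical dosing. Fitted in both directions relative to DMSO as negative control; overt cytotoxicity assessed by SRB total-protein staining in parallel cultures.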

Read-out in experiment [2]: Tissue Factor, F3 (gene 2152)
The experiment is described as follows: BSK_LPS_TissueFactor: BioMAP Diversity Plus: LPS Assay for Tissue Factor Biomarker Activity (AID 2283084). As to conditions: primary human HUVEC with PBMC; actives raise or lower the signal. The gist of the method:
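Human umbilical vein endothelial cells co-cultured with PBMC were dosed with compound. Cell-surface CD142 was measured by ELISA 24 h later. Activity was fitted bidirectionally against DMSO, with SRB total-protein staining in parallel cultures for cytotoxicity.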

Read-out in experiment [3]: Tumor necrosis factor (Homo sapiens) (UniProt P01375)
The experiment is described as follows: BSK_LPS_TNFa: BioMAP Diversity Plus: LPS Assay for Tumour Necrosis Factor alpha (TNFa) Biomarker Activity (AID 2283085). As to conditions: primary human HUVEC with PBMC; actives raise or lower the signal. In a few lines:
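Human umbilical vein endothelial cells co-cultured with PBMC and stimulated with LPS. TNFa was measured by ELISA 24 h after chemical dosing, fitted bidirectionally relative to DMSO.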

Read-out in experiment [4]: Vascular cell adhesion molecule 1 (VCAM1), VCAM1 (gene 7412)
The experiment is described as follows: BSK_LPS_VCAM1: BioMAP Diversity Plus: LPS Assay for Vascular cell adhesion molecule 1 (VCAM1) Biomarker Activity (AID 2283086). As to conditions: primary human HUVEC with PBMC; actives raise or lower the signal. In a few lines: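 Human umbilical vein endothelial cells co-cultured with PBMC and stimulated with LPS; VCAM-1 measured by ELISA 24 h after dosing. Bidirectional curve fitting against DMSO baseline; cytotoxicity tracked in parallel by SRB total-protein staining.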

Read-out in a further experiment: CD38, CD38 (gene 952)
The experiment is described as follows: BSK_SAg_CD38: BioMAP Diversity Plus: SAg Assay for CD38 Biomarker Activity (AID 2283087). As to conditions: primary human HUVEC with PBMC; actives raise or lower the signal. In a few lines: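 Human HUVEC plus PBMC co-culture stimulated with superantigen; CD38 measured by ELISA 24 h after chemical dosing. Fluorescence read-out, bidirectional fit against DMSO; cytotoxicity tracked in parallel by SRB and Alamar Blue.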

Read-out in a further experiment: CD40, CD40 (gene 958)
The experiment is described as follows: BSK_SAg_CD40: BioMAP Diversity Plus: SAg Assay for CD40 Biomarker Activity (AID 2283088). As to conditions: primary human HUVEC with PBMC; actives raise or lower the signal. The gist of the method:
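HUVEC plus PBMC co-culture, superantigen-activated, with CD40 read by ELISA 24 h after dosing. Curves fitted in both directions against DMSO. Overt cytotoxicity checked by parallel SRB total-protein staining.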

Read-out in another experiment: CD69, CD69 (gene 969)
The experiment is described as follows: BSK_SAg_CD69: BioMAP Diversity Plus: SAg Assay for CD69 Biomarker Activity (AID 2283089).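 On AC50: cell surface CD69 protein quantified by ELISA with fluorescence detection.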 As to conditions: primary human HUVEC with PBMC; actives raise or lower the signal. The gist of the method:
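Endothelial/PBMC co-culture; chemical added; 24 h incubation; CD69 ELISA with fluorescence detection; bidirectional fit vs DMSO.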

Read-out in experiment [5]: Monocyte Chemoattractant Protein-1 (MCP1), CCL2 (gene 6347)
The experiment is described as follows: BSK_SAg_MCP1: BioMAP Diversity Plus: SAg Assay for Monocyte Chemoattractant Protein-1 (MCP1) Biomarker Activity (AID 2283090). Conditions: primary human HUVEC with PBMC; actives raise or lower the signal. In a few lines: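 MCP-1 levels in the endothelial–PBMC SAg co-culture were quantified by ELISA at 24 h post-dosing; both increases and decreases versus DMSO scored. Cytotoxicity monitored by SRB total protein in parallel cultures.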

Read-out in experiment [6]: E-selectin (Homo sapiens) (UniProt P16581)
The experiment is described as follows: BSK_SAg_Eselectin: BioMAP Diversity Plus: SAg Assay for Eselectin Biomarker Activity (AID 2283091). As to conditions: primary human HUVEC with PBMC; actives raise or lower the signal. The gist of the method: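 Human umbilical vein endothelial cells co-cultured with peripheral blood mononuclear cells, SAg system. E-selectin is measured by ELISA 24 h after dosing and fitted bidirectionally against DMSO. Cytotoxicity is checked by SRB staining of parallel cultures.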

Read-out in experiment [7]: Monokine induced gamma interferon (MIG), CXCL9 (gene 4283)
The experiment is described as follows: BSK_SAg_MIG: BioMAP Diversity Plus: SAg Assay for Monokine induced gamma interferon (MIG) Biomarker Activity (AID 2283092). As to conditions: primary human HUVEC with PBMC; actives raise or lower the signal. The gist of the method: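 Measures CXCL9 protein by ELISA in a human vascular primary-cell co-culture (umbilical vein endothelium with PBMC) 24 h after chemical addition. Activity is scored up or down from the DMSO control.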

Experiment [8] can be described thus: BSK_SAg_PBMCCytotoxicity: PBMC Cytotoxicity Assessment in the BioMAP Diversity Plus: SAg Assay (AID 2283093).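 Further: PBMC viability measured as Alamar Blue reduction fluorescence at 546/580 nm; fitted both ways against DMSO so a hit may be loss or gain of signal.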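 On AC50: PBMC superantigen activated with SEB plus TSST-1 one hour after compound addition.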 Conditions: primary human HUVEC with PBMC. In a few lines:
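Human umbilical vein endothelial cells co-cultured with PBMC; PBMC (75,000/well) pre-treated with compound 1 h, then activated with SEB and TSST-1 (20 ng/mL final each) for 90 h. Alamar Blue added 6 h, fluorescence 546/580 nm; bidirectional fit versus DMSO.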

Read-out in experiment [9]: Interleukin-8 (IL8), CXCL8 (gene 3576)
The experiment is described as follows: BSK_SAg_IL8: BioMAP Diversity Plus: SAg Assay for Interleukin-8 (IL8) Biomarker Activity (AID 2283094). Conditions: primary human HUVEC with PBMC; actives raise or lower the signal. In a few lines:
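Human umbilical vein endothelial cells co-cultured with PBMC, stimulated with superantigen; IL-8 measured by ELISA 24 h after chemical dosing. Bidirectional fitting versus DMSO; SRB staining in parallel cultures tracks cytotoxicity.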

Experiment [10] can be described thus: BSK_SAg_Proliferation: Cell Proliferation Assessment in the BioMAP Diversity Plus: SAg Assay (AID 2283095). Conditions: primary human HUVEC with PBMC. The gist of the method:
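Human umbilical vein endothelial cells co-cultured with PBMC; sulforhodamine B total-protein staining (0.1% SRB after 10% TCA fixation, absorbance 560 nm) at 96 h in sub-confluent culture. Fitted bidirectionally against DMSO.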

Experiment [11] in a line: BSK_SAg_SRB: Viability Assessment in the BioMAP Diversity Plus: SAg Assay (AID 2283096).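 Further: cells read one day after compound addition; hits may be either gain or loss of signal compared with DMSO.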 Conditions: primary human HUVEC with PBMC. The gist of the method: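 Endothelial/PBMC primary human co-culture; compound 24 h; fix 10% TCA, stain 0.1% SRB, A560; protein content as cytotoxicity proxy; bidirectional curve fit, DMSO = baseline.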
Experiment [12] addresses human CYP1A1, CYP1A1 (gene 1543) (UniProt P04798). The experiment is described as follows: NVS_ADME_hCYP1A1: NovaScreen (NVS) CYP450-related Enzyme Activity (ADME) Assay for human CYP1A1 (AID 2283100; active means hit-call score of the fitted dose curve at least 0.9, where 1 is the maximum). In a few lines: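 Recombinant CYP1A1 with a fluorogenic substrate, cell-free, read 1 h after dosing; acetonitrile as negative control. Single-concentration screen at 10 uM in duplicate, then concentration-response up to 20 uM for chemicals meeting ~30% inhibition threshold.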

Experiment [13] addresses human CYP1A2, CYP1A2 (gene 1544) (UniProt P05177). The experiment is described as follows: NVS_ADME_hCYP1A2: NovaScreen (NVS) CYP450-related Enzyme Activity (ADME) Assay for human CYP1A2 (AID 2283102; active means hit-call score of the fitted dose curve at least 0.9, where 1 is the maximum;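 further: potency for inhibition since loss of fluorescence marks reduced CYP1A2 activity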). The gist of the method: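 Recombinant human CYP1A2 from insect cells, cell-free, fluorogenic substrate; read 0.5 h after dosing with loss of fluorescence signal indicating inhibition. Primary screen in duplicate at 10 uM, acetonitrile as negative control.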

The target in experiment [14] is human CYP2A6, CYP2A6 (gene 1548) (UniProt P11509). The experiment is described as follows: NVS_ADME_hCYP2A6: NovaScreen (NVS) CYP450-related Enzyme Activity (ADME) Assay for human CYP2A6 (AID 2283099; active means hit-call score of the fitted dose curve at least 0.9, where 1 is the maximum). The gist of the method:
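Recombinant human CYP2A6 expressed in insect cells, cell-free; fluorogenic substrate turnover read by fluorescence intensity 0.5 h after dosing. Primary screen 10 uM in duplicate, then concentration-response up to 20 uM; acetonitrile as negative control.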

Results filed as inconclusive are left out. Activity calls are given as the source filed them. How the source made its calls, unless noted: active means hit-call score of the fitted dose curve at least 0.9, where 1 is the maximum; inactive means score below 0.9.

Chain of E-selectin (Homo sapiens) (P16581 whole entry, looked up): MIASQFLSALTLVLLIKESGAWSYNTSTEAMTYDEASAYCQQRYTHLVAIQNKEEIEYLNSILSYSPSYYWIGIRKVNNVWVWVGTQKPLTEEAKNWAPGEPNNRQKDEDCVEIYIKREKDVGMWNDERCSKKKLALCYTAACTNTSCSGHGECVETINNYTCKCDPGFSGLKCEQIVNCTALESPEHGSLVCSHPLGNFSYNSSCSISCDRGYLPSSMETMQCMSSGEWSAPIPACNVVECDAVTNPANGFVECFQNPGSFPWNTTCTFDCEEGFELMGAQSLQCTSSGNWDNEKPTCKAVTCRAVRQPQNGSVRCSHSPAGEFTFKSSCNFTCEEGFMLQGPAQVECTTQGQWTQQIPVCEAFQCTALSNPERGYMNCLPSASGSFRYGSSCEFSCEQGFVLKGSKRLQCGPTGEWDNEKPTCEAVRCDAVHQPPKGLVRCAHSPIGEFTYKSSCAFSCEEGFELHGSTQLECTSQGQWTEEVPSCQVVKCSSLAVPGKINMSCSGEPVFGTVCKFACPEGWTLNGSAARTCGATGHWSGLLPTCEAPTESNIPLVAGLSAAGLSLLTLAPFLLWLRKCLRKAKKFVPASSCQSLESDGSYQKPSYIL
Chain of Tumor necrosis factor (Homo sapiens) (P01375 whole entry, looked up): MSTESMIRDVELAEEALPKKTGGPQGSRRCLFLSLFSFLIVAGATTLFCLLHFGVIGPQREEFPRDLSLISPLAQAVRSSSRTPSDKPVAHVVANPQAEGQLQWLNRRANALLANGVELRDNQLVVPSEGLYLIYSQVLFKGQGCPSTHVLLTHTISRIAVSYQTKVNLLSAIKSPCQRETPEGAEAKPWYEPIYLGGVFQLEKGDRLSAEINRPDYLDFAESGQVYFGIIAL
Chain of human CYP2A6, CYP2A6 (gene 1548) (P11509 whole entry, looked up): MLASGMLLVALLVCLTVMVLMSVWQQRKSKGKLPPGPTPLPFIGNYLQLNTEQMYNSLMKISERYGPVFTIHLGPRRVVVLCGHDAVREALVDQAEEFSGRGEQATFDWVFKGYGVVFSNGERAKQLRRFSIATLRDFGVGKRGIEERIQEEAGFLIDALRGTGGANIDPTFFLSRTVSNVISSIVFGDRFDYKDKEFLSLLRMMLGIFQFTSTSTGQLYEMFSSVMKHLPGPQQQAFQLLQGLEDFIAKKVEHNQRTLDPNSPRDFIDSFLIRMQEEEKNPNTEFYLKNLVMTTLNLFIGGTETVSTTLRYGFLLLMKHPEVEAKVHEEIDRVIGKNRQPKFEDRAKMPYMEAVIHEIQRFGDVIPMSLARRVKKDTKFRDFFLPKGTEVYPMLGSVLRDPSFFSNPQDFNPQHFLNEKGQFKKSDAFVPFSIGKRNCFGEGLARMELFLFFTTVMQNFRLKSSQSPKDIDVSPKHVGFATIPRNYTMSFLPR
Chain of human CYP1A1, CYP1A1 (gene 1543) (P04798 whole entry, looked up): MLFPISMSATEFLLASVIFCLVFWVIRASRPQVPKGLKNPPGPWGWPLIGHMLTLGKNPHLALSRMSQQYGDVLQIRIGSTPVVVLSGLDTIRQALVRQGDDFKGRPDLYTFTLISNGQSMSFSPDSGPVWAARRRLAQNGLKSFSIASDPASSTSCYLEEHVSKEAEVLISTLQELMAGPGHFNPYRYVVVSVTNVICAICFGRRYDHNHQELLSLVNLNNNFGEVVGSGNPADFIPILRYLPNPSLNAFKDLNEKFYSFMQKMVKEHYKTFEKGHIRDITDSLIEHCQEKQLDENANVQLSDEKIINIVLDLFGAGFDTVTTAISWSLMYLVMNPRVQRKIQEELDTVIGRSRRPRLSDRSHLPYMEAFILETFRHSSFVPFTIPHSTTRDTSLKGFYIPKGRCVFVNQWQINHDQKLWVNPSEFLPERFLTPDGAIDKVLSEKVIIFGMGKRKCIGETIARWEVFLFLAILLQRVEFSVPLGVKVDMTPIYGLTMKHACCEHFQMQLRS
Chain of human CYP1A2, CYP1A2 (gene 1544) (P05177 whole entry, looked up): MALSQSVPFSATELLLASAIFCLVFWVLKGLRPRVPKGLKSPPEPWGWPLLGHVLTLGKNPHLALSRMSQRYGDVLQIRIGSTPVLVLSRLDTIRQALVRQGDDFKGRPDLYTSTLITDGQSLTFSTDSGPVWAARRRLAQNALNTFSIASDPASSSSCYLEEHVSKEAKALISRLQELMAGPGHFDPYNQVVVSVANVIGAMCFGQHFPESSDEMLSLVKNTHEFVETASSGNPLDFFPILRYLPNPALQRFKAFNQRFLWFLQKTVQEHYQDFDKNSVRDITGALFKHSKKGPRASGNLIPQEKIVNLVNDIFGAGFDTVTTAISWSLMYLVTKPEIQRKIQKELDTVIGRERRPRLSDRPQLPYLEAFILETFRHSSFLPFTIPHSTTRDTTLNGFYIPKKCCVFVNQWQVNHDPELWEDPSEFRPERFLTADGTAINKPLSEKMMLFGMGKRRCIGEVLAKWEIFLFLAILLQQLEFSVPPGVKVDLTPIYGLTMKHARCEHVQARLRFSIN

Regarding `On1ccccc1=S`, the result in experiment [1], in experiment [2], in [3], in experiment [9] and in experiment [11] was inactive. The AC50 was 19.8 µM (active) in experiment [4]; 12.2 µM (active) with CD38, CD38 (gene 952); 27.8 µM (active) in the experiment with CD40, CD40 (gene 958); 12.2 µM (active) in the experiment with CD69, CD69 (gene 969); 13 µM (active) in experiment [5]; 8.16 µM (active) in [6]. Besides, the AC50 in experiment [7] was 19.8 µM (active); in [8], 18.2 µM (active); in experiment [10], 6.94 µM (active).

Consider `Cn1c(=O)cc(Oc2ccc(F)cc2F)c2cnc(NCC(C)(C)O)nc21`, for which the outcome in [1] was “inactive”; in experiment [4] it was “inactive”; with CD38, CD38 (gene 952), “inactive”; with CD40, CD40 (gene 958), “inactive”; with CD69, CD69 (gene 969), “inactive”; in experiment [5] it was “inactive”. In addition, the outcome in experiment [6], in [7], in experiment [8], in [10] and in experiment [11] was inactive. Also, the AC50 in experiment [2] is 0.58 µM (active); in experiment [3] it was 5.06 µM (active); in experiment [9], 1.09 µM (active).

For `Oc1ccc2c(c1)-c1ccccc1C2`, the outcome is “inactive” in experiment [1]; “inactive” in experiment [2]; “inactive” in experiment [4]; “inactive” with CD38, CD38 (gene 952); “inactive” in the experiment with CD69, CD69 (gene 969); “inactive” in [5]. Moreover, the result in experiment [6], in [7], in [8], in experiment [9] and in experiment [10] was inactive. Moreover, the AC50 is 0.334 µM (active) in experiment [3]; 24.8 µM (active) with CD40, CD40 (gene 958); 20 µM (active) in [11]; 6.18 µM (active) in [12]; 0.691 µM (active) in [13].

With `CCOCCO`, the outcome in experiment [1] was “inactive”; in [2], “inactive”; in experiment [3], “inactive”; in [4] it was “inactive”; with CD38, CD38 (gene 952), “inactive”; with CD40, CD40 (gene 958), “inactive”. The outcome is “inactive” with CD69, CD69 (gene 969); “inactive” in experiment [5]; “inactive” in experiment [6]; “inactive” in experiment [7]; “inactive” in [8]; “inactive” in experiment [9]. In addition, the outcome in [10], in experiment [11] and in experiment [14] was inactive.

Consider `CC(C)CC(C)(O)C#CC(C)(O)CC(C)C` (stereo unspecified), for which the outcome in [1] was “inactive”; in experiment [2], “inactive”; in experiment [3], “inactive”; in experiment [4] it was “inactive”; in the experiment with CD38, CD38 (gene 952), “inactive”; with CD40, CD40 (gene 958), “inactive”. Besides, the outcome is “inactive” in the experiment with CD69, CD69 (gene 969); “inactive” in experiment [5]; “inactive” in [6]; “inactive” in [7]; “inactive” in [8]; “inactive” in [9]. Besides, the outcome in experiment [10] and in [11] was inactive.

With `CCCN(C1CCN(C(=O)C2CCNCC2)CC1)[C@@H]1CCc2ccc(OC)cc2C1`, the outcome is “inactive” in experiment [1]; “inactive” in experiment [2]; “inactive” in experiment [3]; “inactive” in experiment [4]; “inactive” with CD38, CD38 (gene 952); “inactive” with CD40, CD40 (gene 958). In addition, the outcome with CD69, CD69 (gene 969) was “inactive”; in experiment [5], “inactive”; in [6], “inactive”; in experiment [7], “inactive”; in experiment [8], “inactive”; in experiment [9] it was “inactive”. Also, the result in experiment [10] and in experiment [11] was inactive.

`CCOCCOCCOCCO`: the outcome in experiment [1] is “inactive”; in [2] it was “inactive”; in experiment [3], “inactive”; in experiment [4], “inactive”; with CD38, CD38 (gene 952) it was “inactive”; in the experiment with CD40, CD40 (gene 958), “inactive”. Further, the outcome in the experiment with CD69, CD69 (gene 969) is “inactive”; in [5], “inactive”; in [6], “inactive”; in experiment [7] it was “inactive”; in [8], “inactive”; in experiment [9], “inactive”. In addition, the outcome in experiment [10] and in experiment [11] was inactive.

A word on the AC50: it is the midpoint of the concentration-response curve, whichever way the signal moves.
